Measurements taken from PubChem BioAssay (NCATS).
Inconclusive results are not listed. Values without a mark were called inactive. Calls come from the whole dose curve; as a rule, active = well fitted inhibition curve with a large enough effect; inconclusive = small, poorly fitted or top-dose-only effect; inactive = flat fitted curve, though single readings scatter.

Molecular target: Calcium and integrin-binding protein 1 (Homo sapiens) (UniProt Q99828)
Experiment: Primary qHTS for Identification of Calcium Integrin Binding Protein 1 (CIB1) Competitor (AID 1508620);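 note: GST tagged CIB1 binding a fluorescein labelled alphaIIb integrin peptide tracer; top concentration of the series differs between compounds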
Settings: CIB1-GST / FITC-alphaIIb peptide fluorescence polarization; series mostly up to 57.7 µM; activity change, negative = inhibition: at the top concentration
Summary of the method: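 Fluorescence polarization competition: CIB1-GST (1 uM final) preincubated with compound 15 min at room temperature, then FITC-labeled alphaIIb peptide (100 nM final) added for another 15 min. Polarization read at Ex 480/Em 540.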
% is set by controls: 0 for no effect and ±100 for the full control effect.

Sequence of Calcium and integrin-binding protein 1 (Homo sapiens) (Q99828 whole entry, looked up): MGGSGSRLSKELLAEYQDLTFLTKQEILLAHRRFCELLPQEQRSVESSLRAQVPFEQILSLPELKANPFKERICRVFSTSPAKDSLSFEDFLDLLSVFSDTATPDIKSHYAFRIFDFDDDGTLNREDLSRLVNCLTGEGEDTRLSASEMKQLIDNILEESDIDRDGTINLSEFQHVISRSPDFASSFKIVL

| SMILES | activity change, negative = inhibition |
| --- | --- |
| COc1ccc(OC2OC(CO[C@@H]3O[C@@H](C)[C@H](O)[C@@H](O)[C@H]3O)C(O)C(O)C2O)cc1OC (stereo partly drawn) | -4.47% |
| O=C(/C=C/c1ccc(O)c(O)c1)O[C@H]1[C@H](OC2CCCCC2O)O[C@H](CO)[C@@H](O)[C@@H]1O (stereo partly drawn) | 1.94% |
| CC(O)C1NC(=O)C2CCCN2C1=O (stereo not drawn) | 4.24% [at 228 µM] |
| C[C@@H]1O[C@@H](O[C@H]2[C@@H]3C=CO[C@@H](O[C@@H]4O[C@H](CO)[C@@H](O)[C@H](O)[C@H]4O)[C@@H]3[C@@]3(CO)O[C@@H]23)[C@H](O)[C@H](OC(=O)/C=C/c2ccc(O)c(O)c2)[C@H]1O | -3.11% [at 30.2 µM] |
| CC(=O)OC[C@]12[C@@H](OC(=O)c3ccoc3)C[C@@H]3[C@@H](OC(C)=O)[C@]1(OC3(C)C)[C@@](C)(O)C[C@H](OC(=O)c1ccoc1)[C@@H]2OC(=O)c1ccoc1 | 3.5% [at 30.2 µM] |
| CC(=O)OCC1OC(OC2COC(OC3COC(OC4C(OC5C(CO)OC(OC6CCC7(C)C(CCC8(C)C7CC=C7C9CC(C)(C)CCC9(C(=O)OC9OC(CO)C(O)C(O)C9OC9OCC(OC%10OCC(O)(CO)C%10O)C(O)C9O)C(O)CC78C)C6(C)C)C(O)C5O)OCC(O)C4O)C(O)C3O)C(O)C2O)C(OC(=O)/C=C/c2ccccc2)C(O)C1OC(C)=O (stereo not drawn) | -1.97% [at 12.4 µM] |
| CC(=O)OC12CC(C)C(O)C1/C=C(/COC1OC(CO)C(O)C(O)C1O)CCC1C(/C=C(\C)C2=O)C1(C)C (stereo not drawn) | 1.92% |
| O=C(/C=C/c1ccc(O)cc1)OC[C@H]1O[C@@H](O/C(=C\c2ccccc2)C(=O)O)[C@H](O)[C@@H](O)[C@@H]1O | -3.17% |
